# Experimental data: PMC4336329 (PLoS ONE, 2015)
# The campaign covered roughly 310,000 compounds. About 2,200 (0.71%) showed an effect of 50% or more. Effects have a minus sign here. This is one part of a sample in which strong results are shown more often than they occur.
# Biological target: human ether-à-go-go-related gene (hERG) potassium channel (human, UniProt Q12809)
# Assay: primary screen, population patch clamp on CHO cells stably expressing hERG; higher = less effect of the substance
# Chain of human ether-à-go-go-related gene (hERG) potassium channel (Q12809 whole entry, looked up): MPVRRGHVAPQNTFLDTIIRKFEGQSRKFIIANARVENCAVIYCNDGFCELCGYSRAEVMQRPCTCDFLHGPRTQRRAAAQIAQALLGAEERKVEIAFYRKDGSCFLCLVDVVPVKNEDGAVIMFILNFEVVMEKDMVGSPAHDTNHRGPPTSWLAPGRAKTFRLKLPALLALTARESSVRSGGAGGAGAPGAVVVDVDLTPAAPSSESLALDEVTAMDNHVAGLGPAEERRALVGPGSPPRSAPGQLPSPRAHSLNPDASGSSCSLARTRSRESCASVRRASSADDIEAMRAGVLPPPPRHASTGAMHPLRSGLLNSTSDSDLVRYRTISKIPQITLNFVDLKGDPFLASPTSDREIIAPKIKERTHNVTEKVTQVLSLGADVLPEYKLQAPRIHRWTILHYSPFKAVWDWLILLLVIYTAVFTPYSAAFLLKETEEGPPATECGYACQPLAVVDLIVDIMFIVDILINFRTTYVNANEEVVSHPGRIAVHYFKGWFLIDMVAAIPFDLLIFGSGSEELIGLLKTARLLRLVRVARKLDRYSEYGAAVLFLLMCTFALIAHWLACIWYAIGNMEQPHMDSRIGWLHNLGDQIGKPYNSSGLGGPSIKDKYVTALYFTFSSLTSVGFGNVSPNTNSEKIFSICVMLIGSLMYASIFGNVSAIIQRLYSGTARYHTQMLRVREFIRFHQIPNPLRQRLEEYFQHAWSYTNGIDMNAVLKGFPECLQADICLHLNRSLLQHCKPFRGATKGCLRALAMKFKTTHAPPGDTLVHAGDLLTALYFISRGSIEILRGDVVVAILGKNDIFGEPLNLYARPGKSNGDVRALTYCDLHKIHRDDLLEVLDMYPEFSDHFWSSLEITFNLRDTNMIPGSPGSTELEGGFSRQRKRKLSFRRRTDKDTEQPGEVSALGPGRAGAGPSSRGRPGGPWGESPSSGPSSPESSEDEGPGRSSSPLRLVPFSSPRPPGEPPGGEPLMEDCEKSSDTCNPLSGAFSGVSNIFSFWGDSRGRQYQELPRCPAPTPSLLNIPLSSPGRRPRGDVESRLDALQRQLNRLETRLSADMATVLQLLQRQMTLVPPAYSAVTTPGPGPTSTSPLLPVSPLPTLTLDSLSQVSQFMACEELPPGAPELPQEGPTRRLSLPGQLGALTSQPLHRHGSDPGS
row,SMILES,"hERG current change (%, negative = inhibition) at 1uM"
1,Cc1ccc(NP(=O)(Oc2ccccc2F)Oc2ccccc2F)cc1,-1.69%
2,Cc1ccc(-n2nc3c(c2NC(=O)C2CC2)CS(=O)(=O)C3)cc1,-0.97%
3,CCCN1CCC(=O)N([C@H](COc2ccccc2)Cc2ccccc2)CC1,-52.4%
4,CCOC(=O)C1(Cc2cccc(OC)c2)CCN(Cc2cnc(N)nc2)CC1,5.79%
5,COc1ccc(CNC(=O)C2(CC3CC(c4ccccc4)=NO3)CCN(C(=O)c3cccc(O)c3)CC2)cc1 (stereo not shown),8.84%
6,CCC(=O)c1ccccc1OCCN1CCN(Cc2ccccc2)CC1.O=C(O)C(=O)O,-21.9%
7,Cc1cccc(NC(=O)CN2CCN(C(=O)c3cncn3-c3ccc(F)cc3)CC2)c1C,-22.2%
8,Cc1nnc(NC(=O)CN2C(=O)c3ccccc3S2(=O)=O)s1,7.28%
9,CCCOC(=O)C[N+](C)(C)CCOC1CC2CCC1(C)C2(C)C.[Br-] (stereo not shown),11.2%
10,CCCn1c(=N)n(CCOc2ccc(OC)cc2)c2ccccc21,-22%
11,CCOC(=O)/C(C#N)=C/C=C1\C=Cc2ccccc2N1CC,14.8%
12,OCC1(CCOc2ccccc2)CCN(Cc2cn[nH]c2-c2ccc(F)cc2)CC1,-46.3%
13,CCOC(=O)N1CCN(C(=O)/C(=C/c2ccc(OC)cc2)NC(=O)c2ccccc2)CC1,-27.1%
14,O=C(c1ccc(C(F)(F)F)cc1)C1CCCN(C(=O)c2csnn2)C1 (stereo not shown),9.85%
15,CSCC[C@H](NC(=O)c1ccc(Cl)c(S(=O)(=O)N2CCCC2)c1)c1nc2ccccc2[nH]1,-1.71%
16,COc1ccc(Cn2c(=N)c(C(=O)NCC3CCCO3)cc3c(=O)n4ccccc4nc32)cc1 (stereo not shown),-85%
17,CCN(CC)S(=O)(=O)c1ccc(/C=C/C(=O)OCC(=O)NNC(=O)c2ccc(OC)cc2)cc1,9.94%
18,Cn1cc([C@@H]2C[C@H]3CN(C4CCCC4)C(=O)[C@]34CCCN24)c(-c2ccccc2)n1,-0.828%
19,CC(C)(C)C(=O)Nc1c(Cl)cccc1OC(F)(F)F,12.4%
20,COC(=O)c1ccc(N2CCCCC2)c(NS(=O)(=O)c2ccc(C)cc2)c1,12.6%
21,O=C(/C=C/c1ccc(Cl)cc1)N1CCN(c2ccc([N+](=O)[O-])c(N3CCOCC3)c2)CC1,-11.1%
22,COc1cc(OC)cc(C(=O)N2CCC(C(=O)Nc3ccc4c(c3)OCCO4)CC2)c1,12.5%

row,SMILES,"hERG current change (%, negative = inhibition) at 1uM"
1,CC(C)CNC1=CC(=O)CC(c2ccco2)C1 (stereo not shown),14.5%
2,CCCOc1ccc(NC(=O)CC2C(=O)N(c3ccc(OCC)cc3)C(=S)N2C2CC2)cc1 (stereo not shown),-3.7%
3,Cc1ccc(-c2cc(-c3ccccc3)cc(-c3ccccc3)[n+]2-c2ccccc2)cc1.[O-][Cl+3]([O-])([O-])[O-],-80.4%
4,Cc1ccc(-c2nnc3n2CCCCC3)cc1,0.609%
5,O=C(CN(Cc1ccccc1)S(=O)(=O)c1ccc(F)cc1)NCc1cccnc1,-31.9%
6,CC(CN1CCOCC1)OC(=O)C1COc2ccccc2O1.Cl (stereo not shown),7.15%
7,O=C(CCNC(=O)c1ccccc1Cl)NCC1CCCO1 (stereo not shown),-9.04%
8,CCN1CCCC1CNC(=O)c1cc2ccc(OC)cc2[nH]1 (stereo not shown),5.34%
9,CCCCN(C)C(=O)C1CCN(CCCc2ccccc2)CC1.O=C(O)C(=O)O,-73.6%
10,Cc1ccc2cc(CN(Cc3ccco3)C(=O)C3CCCCC3)c(=O)[nH]c2c1C,6.2%
11,Cl.c1ccc(CNc2nc(NCc3ccccc3)c3ccccc3n2)cc1,16.8%
12,N#Cc1ccc(CN2CCN(C(=O)CCNS(=O)(=O)c3ccc(F)c(Cl)c3)CC2)cc1,-29.3%
13,CCN(CC)CCCNC(=O)c1cn(C)c2ccc(S(=O)(=O)N(C)C3CCCCC3)cc2c1=O,12.2%
14,COc1ccc(CN2CCN(C(C)C)C(CCO)C2)cc1Cn1cccn1 (stereo not shown),12%
15,CN1CCN(NC(=O)CN(C)S(=O)(=O)c2cc(Cl)ccc2Cl)CC1,6.96%
16,O=C(CCN1CCN(C/C=C/c2ccccc2)CC1)Nc1ccccc1,-79%
17,O=C(CSc1nc2ccccc2c(=O)n1CC1CCCO1)NCCc1ccccc1 (stereo not shown),19.6%
18,Cc1cccn2c(=O)c(C=Nc3ccccc3)c(NCCO)nc12,6%
19,C/C(=N\NC(=O)C1(C)CC1(Br)Br)c1cccc(NC(=O)c2ccc(C)o2)c1 (stereo not shown),11.8%
20,OC(CNCCc1ccc(Cl)cc1)COc1cc(Cl)ccc1Cl (stereo not shown),2.52%
21,CN1C2CCC1CC(OC(=O)c1ccc(Cl)cc1)C2.Cl (stereo not shown),-9.75%
22,Cc1cccn2c(=O)c3cc(C#N)c(=NC(=O)c4cccs4)n(CCCOC(C)C)c3nc12,-26.1%

row,SMILES,"hERG current change (%, negative = inhibition) at 1uM"
1,CCCSc1nc(C)c(C(C)=O)cc1C#N,7.88%
2,O=C(N/C(=C\c1ccc([N+](=O)[O-])cc1)C(=O)N1CCCCC1)c1ccc(Br)o1,-53.4%
3,OCC1(CCCc2ccccc2)CCN(Cc2ccc(F)cc2)CC1,-25.3%
4,CCOC(=O)c1nnn(-c2nonc2N)c1-c1ccc(F)cc1,13.5%
5,CCOC(=O)C1(CCCc2ccccc2)CCN(Cc2cn(CC)nc2C)CC1,-59.8%
6,CCOC(=O)CSc1nnc(COc2cccc(C)c2)o1,10.6%
7,CC(=O)NC(c1ccco1)c1ccc2cccnc2c1O (stereo not shown),-3.48%
8,CN1CCN(c2cnn(-c3ccccc3)c(=O)c2Br)CC1,13.2%
9,CC1=C(C)C(=O)N(c2ccccn2)C1=O,11.4%
10,CNC(=O)c1ccc(NC(=O)c2cc(S(=O)(=O)N3CCOCC3)ccc2N2CCCC2)cc1,13.5%
11,Cc1nc(Nc2ccccc2)[nH]c(=O)c1CCC(C)C,1.92%
12,O=C1CC(N2CCN(C3CCc4ccccc4C3)CC2)C(=O)N1c1ccccc1 (stereo not shown),-42.7%
13,Cc1ccc(Cn2c(=N)c(C(=O)NCc3ccco3)cc3c(=O)n4ccccc4nc32)cc1,-67.9%
14,O=C(/C=C/c1ccc(Cl)cc1)N1CCN(c2ccccc2[N+](=O)[O-])CC1,-33.6%
15,Cc1cccc(OCC(=O)Nc2ccc3c(c2)nc(CCN2CCCCC2)n3C)c1,-58.3%
16,CNC(=S)N1CCN(c2ccc([N+](=O)[O-])cc2)CC1,-40.5%
17,CCN(C(=O)C1CC1)C1CCS(=O)(=O)C1 (stereo not shown),9.67%
18,COc1cc(CN(C)CC2CCCN(CCc3cccc(C(F)(F)F)c3)C2)ccc1O (stereo not shown),2.96%
19,CCOC(=O)c1nc2cc3n(c(C)c-2c1C)C(C)C(C)=C3C.Cl (stereo not shown),-13.9%
20,Cc1nc(CCl)cc(=O)[nH]1,4.26%
21,COc1ccccc1N1CCN(Cc2ccc(F)cc2)CC1,6.42%
22,C=C1CC(C)OC(c2ccccc2OCC(O)CN2CCCCC2)C1 (stereo not shown),-63.3%

row,SMILES,"hERG current change (%, negative = inhibition) at 1uM"
1,CCOCCCn1c(SCC(=O)NCc2ccco2)nc2c(sc3ccccc32)c1=O,3.64%
2,Cc1cccc(CN2CCCC(C(=O)c3ccc4c(c3)OCO4)C2)n1 (stereo not shown),-16.8%
3,OC(CCCN1CCC(O)(c2ccc(Cl)cc2)CC1)c1ccc(F)cc1 (stereo not shown),-72.7%
4,COCCN1C(=O)N[C@H](c2cccc(C(F)(F)F)c2)C(C(=O)OC)=C1C,5.44%
5,c1ccc(CN2CCC(Nc3nc(-c4ccccc4)nc4ccccc34)CC2)cc1,4.83%
6,O=C(CSc1nnc(-c2cccnc2)n1Cc1ccco1)c1ccc(Cl)cc1,-21.1%
7,CN(Cc1ccccc1)C(=O)N1CCOCC1,17.7%
8,Cc1ccccc1OCC(=O)N1CCC2(CC1)CC(=O)c1ccccc1O2,-10.3%
9,O=C(NCCN1CCOCC1)c1cccc(Cl)c1,2.76%
10,O=C(Nc1ccnn1C1CCN(C2CCCC2)CC1)c1ccccc1Cl,6.27%
11,Cc1cccn2c(=O)c3cc(C(=O)NC4CCCC4)c(=N)n(CCCN4CCOCC4)c3nc12,-77.5%
12,Oc1ccccc1-[n+]1c(-c2ccccc2)cc(-c2ccccc2)cc1-c1ccccc1.[O-][Cl+3]([O-])([O-])[O-],-40.5%
13,O=C(NCc1cc(C(F)(F)F)cc(C(F)(F)F)c1)C1CC(c2cccc(F)c2)=NO1 (stereo not shown),2.14%
14,Br.CCCCn1c(=N)n(CC(=O)c2ccc(OC)cc2)c2ccccc21,-62.2%
15,COc1ccc(CCNC(=O)c2c(O)c3cccc4c3n(c2=O)CC4)cc1OC,-6.66%
16,COc1ccc(NC(=O)CNS(=O)(=O)c2ccc3nc(C)sc3c2)c(OC)c1,1.77%
17,COCCCNC(=O)CCc1nc2cccnc2n1Cc1ccccc1,-11.9%
18,CCOC(=O)C1CCN(C(=O)c2sc3ncnc(N4CCC(C)CC4)c3c2C)CC1,-57.3%
19,CC1CCC(C(C)C)C(OC(=O)Cn2c(COc3ccccc3)[n+](C)c3ccccc32)C1.[Cl-] (stereo not shown),-54%
20,CCOC(=O)c1c(C)[nH]c(C)c1C(=O)CSc1nc2ccccc2[nH]1,13.8%
21,CC(Nc1nc(N2CCN(S(C)(=O)=O)CC2)nc2ccccc12)c1ccccc1 (stereo not shown),-14%
22,COc1ccc(OCC(=O)Nc2c(C(=O)N(CCN(C)C)Cc3ccco3)oc3ccccc23)cc1,-82.2%
